The source of these data is ChEMBL document CHEMBL3988442, “University of Dundee, Small-Polar-MMV Screening Library” (2021).

Assay [1] concerns the target T1, Aspartate--tRNA(Asp/Asn) ligase (Mycobacterium tuberculosis (strain ATCC 25618 / H37Rv)) (UniProt P9WFW3). Further: in the data most compounds retested in dose-response had high values.
T1 sequence (whole entry): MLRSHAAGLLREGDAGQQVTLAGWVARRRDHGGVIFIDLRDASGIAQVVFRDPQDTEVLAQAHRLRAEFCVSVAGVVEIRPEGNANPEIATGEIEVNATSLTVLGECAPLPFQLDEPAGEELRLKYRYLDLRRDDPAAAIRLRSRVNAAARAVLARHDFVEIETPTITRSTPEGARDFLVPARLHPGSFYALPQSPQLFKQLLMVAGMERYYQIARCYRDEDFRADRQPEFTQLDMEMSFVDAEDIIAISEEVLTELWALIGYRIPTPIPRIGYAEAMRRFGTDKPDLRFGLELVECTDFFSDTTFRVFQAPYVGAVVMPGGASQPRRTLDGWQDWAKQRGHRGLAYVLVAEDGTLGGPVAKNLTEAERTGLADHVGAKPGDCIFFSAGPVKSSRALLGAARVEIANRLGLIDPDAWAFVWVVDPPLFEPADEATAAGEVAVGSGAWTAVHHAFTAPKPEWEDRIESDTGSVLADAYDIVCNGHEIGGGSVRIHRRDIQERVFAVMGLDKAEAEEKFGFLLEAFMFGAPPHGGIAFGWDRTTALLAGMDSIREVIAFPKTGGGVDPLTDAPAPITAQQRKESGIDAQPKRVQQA
The assay can be described thus: Assay for Asp RNA synthetase-1 from Mycobacterium tuberculosis. The format is functional. More on the design: scale not given: direction of the effect not stated beside the values. The conditions noted are these: 30 µM.

The target in assay [2] is Shiga toxin 2 (Escherichia coli O157:H7) (UniProt P09385+P09386). The assay can be described thus: E. coli 0.157:H7 Shiga Toxin SOP - stx2 screening assay. The conditions noted are these: 30 µM. Details: scale not given: direction of the effect not stated beside the values. It is filed as functional.

SMILES strings stand for the structures.

Consider `CN(C)c1ncnc2c1CCN(CC1CCCC1)CC2`, for which the Percent Effect is -1.05% in assay [1] and -5.38% in assay [2].

For `CC(C)CN1CCC2(CCN(Cc3ccsc3)CC2)C1=O`, the results for the Percent Effect in assay [1] and in assay [2] were -5.3% and -18.6%, respectively.

In the case of `COc1ccc(CN(C)CC2(O)CCN(C(=O)c3cccn3C)C2)cc1` (centres undefined), the Percent Effect is 2.04% in assay [1] and -5.84% in assay [2].

Take `COCCN1C[C@@H]2CN(Cc3cccc(F)c3)CCC[C@]2(C(=O)O)C1`: the Percent Effect in assay [1] is 6.95%; in assay [2], -10.4%.

With `C[C@@H]1CN(C(=O)c2cccs2)C[C@]12CCN(CCN(C)C)C2=O`, the Percent Effect in assay [1] is -0.228%; in assay [2], -8.44%.

As to `CN(Cc1ccc(F)cc1)CC1(O)CCCN(CC(C)(C)C)C1=O` (centres undefined), the figures for the Percent Effect in assay [1] and in assay [2] were -0.167% and 28.1%, respectively.

Take `CSc1nccn1-c1cccc(C(=O)NCc2nnc(C)n2C)c1`: the Percent Effect worked out at 4.52% in assay [1] and 19.7% in assay [2].

As to `CSCC[C@H](N)C(=O)NCc1cc2n(n1)CCCN(C1CCCCC1)C2`, the figures for the Percent Effect in assay [1] and in assay [2] were -6.77% and 5.19%, respectively.

In the case of `CC(NCc1ccccc1Br)c1ccc2[nH]c(=O)[nH]c2c1` (centres undefined), the Percent Effect was 5.02% in assay [1] and -5.76% in assay [2].

Consider `CN(C)CC(=O)N1CCOCC2(C1)CN(c1ccccc1)C(=O)CO2` (centres undefined), for which the values for the Percent Effect in assay [1] and in assay [2] were 3.93% and -23.2%, respectively.

As for `CCS(=O)(=O)Nc1ccn(Cc2cccc(Cl)c2)n1`, the Percent Effect was 4.7% in assay [1] and -12.9% in assay [2].

With `CCCSCC(=O)NS(=O)(=O)c1ccc2c(c1)OCCO2`, the Percent Effect in assay [1] was -3.99%; in assay [2], 19.7%.

As to `COCCN(C)CCN1CC2(CCN(C3CCCOC3)CC2)OC1=O` (centres undefined), the values for the Percent Effect in assay [1] and in assay [2] were 3.6% and -60.6%, respectively.

As for `O=C(NCC1OCCc2cn(CC3CC3)nc21)c1ccsc1` (centres undefined), the Percent Effect is -3.57% in assay [1] and -12.1% in assay [2].

On to `Cc1cccc(CN2CCC3(CCCN(C(=O)NC4CC4)C3)C2=O)n1` (centres undefined), for which the Percent Effect is 6.63% in assay [1] and -5.22% in assay [2].

Consider `CC(C)CCN1CCNC(=O)C1CC(=O)N1CCc2sccc2C1` (centres undefined), for which the values for the Percent Effect in assay [1] and in assay [2] were -3.89% and -7.76%, respectively.

In the case of `CCc1cnc2c(c1NCc1ccncc1)c(=O)n(C)c(=O)n2C`, the Percent Effect in assay [1] is -0.949%; in assay [2], -7.71%.
